Data on six molecules can be found in PubChem BioAssay (NCATS).

Records with an inconclusive call do not appear. The source made the active and inactive calls. Unless noted, calls follow the shape of the dose curve; as a rule, active = well fitted curve in the direction sought with a large enough effect; inconclusive = small, poorly fitted or top-dose-only effect, or another doubt; inactive = no such curve, though single readings can be large; an effect the other way counts as inactive or inconclusive.

In test [1] the target is Lysosomal acid glucosylceramidase (Homo sapiens) (UniProt P04062). Put plainly: Glucocerebrosidase-p2 (AID 348; in the data active = potency below about 10 µM; also: potency is read from the fitted curve at half-maximal effect). The conditions noted are these: purified GBA, blue fluorogenic substrate, 40 min. An outline of the steps: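 Normal human glucocerebrosidase (0.2 nM) with blue fluorogenic substrate (80 uM final) in citrate/phosphate pH 5.9 with 10mM sodium taurocholate, 0.01% tween-20; 40 min RT, NaOH/glycine stop; fluorescence Ex 365/Em 440; AC50 from a titration from 0.6 nM upwards.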

Test [2] can be described thus: AP1 Signaling Pathway (AID 357; active = well fitted curve in either direction with a large enough effect, not every such curve was filed as active;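 also: ME-180 reporter cells stimulated with EGF at its EC50 level; % is scaled to controls: 0 for no effect and ±100 for the full control effect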). Particulars: ME-180 AP-1-bla reporter, EGF-induced, beta-lactamase ratio, 5 h; at 7.69 µM (top of the series) unless noted. An outline of the steps: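 Titration-series screen for positive or negative modulators of EC50 EGF-induced signaling in ME-180 cells carrying an AP-1-driven beta-lactamase reporter. After 5 hours at 37 degrees Celsius, CCF4 460nm/530nm emission ratio gave %Activity; AC50 values derived.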

The target of test [3] is Cytochrome P450 1A2 (Homo sapiens) (UniProt P05177). Put plainly: p450-cyp1a2 (AID 410; calls by dose curve; also: potency is read from the fitted curve at half-maximal effect). The conditions noted are these: recombinant CYP1A2, luciferin-ME demethylation, luminescence; series mostly up to 57 µM. An outline of the steps: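 Read-out is luminescence from luciferin produced by CYP1A2 demethylation of Luciferin-ME (100uM, at Km). Detection reagent stopped the 60 min NADPH-dependent reaction; signals were normalized to 57 uM furafylline.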

Test [4] can be described thus: NFAT Signaling Pathway (AID 444; active = well fitted curve in either direction with a large enough effect, not every such curve was filed as active;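 also: carbachol stimulus at about its EC50 of 1 µM final; % is scaled to controls: 0 for no effect and ±100 for the full control effect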). The conditions noted are these: Jurkat NFAT-bla M1, carbachol, beta-lactamase ratio, 5 h; at 7.69 µM (top of the series) unless noted. The essentials: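 Jurkat cells with NFAT-driven β-lactamase reporter and co-expressed M1 receptor, stimulated with carbachol (final 1 uM, ~EC50), compound titration, 5 h at 37 °C. CCF4 loaded 1 h at RT; 460/530 nm ratio gave %activity and AC50.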

The nature of test [5]: Stat Signaling Pathway (AID 446; active = well fitted curve in either direction with a large enough effect, not every such curve was filed as active;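 also: ME-180 cervical cancer cells given 40 pM IL-6 alongside compound; SIE-controlled beta-lactamase reporter measured as 460/530 nm FRET emission ratio; % is scaled to controls: 0 for no effect and ±100 for the full control effect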). The conditions noted are these: ME-180 SIE beta-lactamase reporter, IL-6 stimulated, 5 h; at 7.69 µM (top of the series) unless noted. The essentials:
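Compound effects on IL-6-induced STAT reporter activity were measured in ME-180 cells. After overnight culture, cells were co-treated with 40 pM IL-6 for 5 hrs before beta-lactamase substrate loading at room temperature.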

The target in test [6] is Glucocorticoid receptor (Homo sapiens) (UniProt P04150). Put plainly: GR-GFP Redistribution (AID 450;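 active = compounds whose dose series gives a full or clear partial fitted curve of increased nuclear translocation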; also: potency is read from the fitted curve at half-maximal effect). Particulars: U2OS GR-GFP nuclear translocation, laser cytometry, 2 h.
Test [7] has the same target. Put plainly: GR-EFC Redistribution (AID 451; calls by dose curve; also: potency is read from the fitted curve at half-maximal effect). Particulars: CHO-K1 GR-EFC translocation, beta-gal luminescence, 2 h. An outline of the steps:
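CHO-K1 cells expressing nuclear EA and GR-ED fragments of b-gal; compounds titrated up to 46 uM final, 2 h at 37 C. GR nuclear translocation read as complemented b-gal luminescence after 1 h RT detection.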

The target of test [8] is Mitogen-activated protein kinase 10 (Mus musculus) (UniProt Q61831). Put plainly: JNK3 AlphaScreen Assay (AID 530; active = well fitted curve in either direction with a large enough effect, not every such curve was filed as active;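 also: kinase came from lysate of stimulated human HepG2 cells; signal reports phosphorylation of biotinylated GST-cJun 1-79 at Ser73 with 10 µM ATP; % is scaled to controls: 0 for no effect and ±100 for the full control effect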). The conditions noted are these: JNK3 lysate, c-Jun phosphorylation; series mostly up to 57.1 µM. An outline of the steps:
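HepG2 lysate (IL-1b/TNFa pre-activated) + biotin-GST-cJun 1-79 + anti-pSer73 cJun; cpd titration, 15 min RT; ATP 10 uM start; Tris pH 7.6, MgCl2, DTT, vanadate; beads in EDTA buffer; AlphaScreen.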
For orientation: In Alpha technology, singlet oxygen from a donor bead excites a nearby acceptor bead.

Test [9] has as its target Cytochrome P450 3A4 (Homo sapiens) (UniProt P08684). Put plainly: qHTS Assay for Activators of Cytochrome P450 3A4 (AID 885). Also: nearly all actives have a fitted effect of over 65% in size. Particulars: recombinant CYP3A4, Luciferin-PPXE luminescence, 60 min; series mostly up to 57.1 µM. An outline of the steps: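 CYP3A4 activity: Luciferin-PPXE O-dealkylation, 25uM substrate, 200mM KPO4, RT throughout. Read-out is luciferase luminescence; higher values reflect activation.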
For orientation: qHTS replaces the single test concentration by a dilution series.

For test [10], the target named is Cytochrome P450 2C19 (Homo sapiens) (UniProt P33261). Put plainly: qHTS Assay for Inhibitors and Substrates of Cytochrome P450 2C19 (AID 899). Also: potency is read from the fitted curve at half-maximal effect; nearly all actives have a fitted effect of over 60% in size. Particulars: recombinant CYP2C19, luciferin-H EGE luminescence; series mostly up to 57.1 µM. The essentials: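 Signal comes from luciferase acting on luciferin released by CYP2C19-mediated hydroxylation of Luciferin-H EGE, 10uM (KM). Assay mix: 5nM enzyme, 50mM KPO4; 60 min at 37C with NADPH regeneration. Data normalized against 57uM ketoconazole.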

Test [11] is described as follows: qHTS Assay for Lipid Storage Modulators (AID 1519; calls by dose curve). The conditions noted are these: Drosophila S3 cells, BODIPY lipid droplet/cell ratio, laser cytometry, cells loaded with oleic acid; for activity change, negative = inhibition: at 57.5 µM (top of the series). An outline of the steps:
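Cells seeded at 5,000 per well were treated with compounds over a concentration series and loaded with oleic acid (400 uM, as added). Lipid droplet fluorescence (488 nm excitation, 500-530 nm channel) was read by laser-scanning cytometry and normalized to 20 uM Triacsin C.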

For test [12], the target named is Dual specificity protein kinase CLK4 (Homo sapiens) (UniProt Q9HAZ1). Put plainly: qHTS Assay for Inhibitors of CDC-like Kinase 4 (Kinase-Glo Assay) (AID 1770). Also: % is scaled to controls: 0 for no effect and ±100 for the full control effect; nearly all actives have a fitted effect of over 65% in size. Particulars: recombinant Clk4, Kinase-Glo ATP depletion luminescence; series mostly up to 66.7 µM. An outline of the steps: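 Luminescent ATP-depletion read-out (Kinase-Glo) after 4.5 h room-temperature reaction of Clk4 (25 nM final) with RS peptide (100 uM) and ATP (1 uM), pH 7.5 Tris buffer with MgCl2 and DTT.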

Test [13] shares this target. Put plainly: qHTS Assay for Inhibitors of CDC-like Kinase 4 (ADP-Glo Assay) (AID 1771). Also: % is scaled to controls: 0 for no effect and ±100 for the full control effect; nearly all actives have a fitted effect of over 70% in size. The conditions noted are these: recombinant CLK4, ADP-Glo luminescence; series mostly up to 80 µM. An outline of the steps:
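In this ADP-Glo format, 1 uM ATP and 100 uM RS peptide served as substrates for 25 nM Clk4 in Mg2+/EGTA/DTT/Triton buffer; reactions ran 1 hr at room temperature before luminescent ADP quantification.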

The target is the same in test [14]. Put plainly: qHTS Assay for Inhibitors of CDC-like Kinase 4 (ADP-FP Assay) (AID 1795).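 Also: recombinant human CLK4 phosphorylating RS repeat peptide at 1 µM ATP; % is scaled to controls: 0 for no effect and ±100 for the full control effect; nearly all actives have a fitted effect of over 60% in size.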 The conditions noted are these: Transcreener ADP fluorescence polarization; series mostly up to 50 µM. An outline of the steps: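 Kinase activity was measured as ADP production using Transcreener orange tracer (4 nM) and ADP antibody (1 ug/mL) fluorescence polarization, with ADP calculated from a calibration curve. The 1 h reaction contained 6.25 nM Clk4, 1 uM ATP and 100 uM RS peptide at pH 7.5 with Mg2+.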

For test [15], the target named is Ubiquitin carboxyl-terminal hydrolase 1 (Homo sapiens) (UniProt O94782). Put plainly: Inhibitors of USP1/UAF1: Pilot qHTS (AID 504865). Also: nearly all actives have a fitted effect of over 35% in size. Also: potency is read from the fitted curve at half-maximal effect. The conditions noted are these: purified USP1/UAF1, Ub-rhodamine cleavage fluorescence; series mostly up to 54.9 µM. An outline of the steps:
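Deubiquitinase activity followed as kinetic rhodamine fluorescence release from 150 nM Ub-Rho. 1 nM USP1/UAF1 with compound, after 15 min room-temperature preincubation, in HEPES pH 7.8 buffer containing TCEP, EDTA, BSA and Tween-20.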

Test [16] deals with 3',5'-cyclic-AMP phosphodiesterase 4B (Homo sapiens) (UniProt Q07343). Put plainly: qHTS Assay for Inhibitors of PDE-IV (AID 607; active = well fitted activation curve with a large enough effect in the main read-out, with a control signal flat, not every such curve was filed as active; also: % of control where 0% means no effect). Particulars: HEK293 ACTOne CNG channel cells, membrane potential fluorescence; series mostly up to 22.9 µM. An outline of the steps:
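ACTOne HEK293 cells carry a modified cAMP-gated CNG channel and express endogenous PDE4; plated 1000 cells/well, compounds up to 22.9 uM final. Membrane-potential dye fluorescence (ex 535/em 590) was read; parental cells received 10 uM forskolin + 100 uM RO 20-1724.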

A short description of test [17]: qHTS Assay for Identification of Small Molecule Agonists for Hypoxia Response Element Signaling Pathway (AID 914; active = well fitted activation curve with a large enough effect in the signal ratio, with a control signal flat, not every such curve was filed as active; the % refers to the signal ratio; also: potency is read from the fitted curve at half-maximal effect). Particulars: ME-180 (cervical carcinoma) HRE-bla reporter, beta-lactamase ratio, CoCl2, 17 h; activation: stronger effect = higher value. The essentials:
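Cells were plated overnight, pin-dosed with compound in a titration series, co-stimulated with EC50 CoCl2 and incubated 17 hours at 37 degrees Celsius. CCF4 substrate was then loaded, and AC50 values came from the 460nm/530nm ratio.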

The target in test [18] is Cytochrome P450 3A4 (Homo sapiens) (UniProt P08684). Put plainly: qHTS Assay for Inhibitors and Substrates of Cytochrome P450 3A4 (AID 884). Also: nearly all actives have a fitted effect of over 50% in size. Also: potency is read from the fitted curve at half-maximal effect. The conditions noted are these: recombinant CYP3A4, Luciferin-PPXE luminescence; series mostly up to 57.1 µM. The essentials: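 Luminescent readout of luciferin produced by CYP3A4 (20 nM) dealkylation of Luciferin-PPXE, 25 uM (its KM). NADPH-driven reaction ran 60 min at RT after 10 min compound preincubation; data scaled to 57 uM ketoconazole as 100% inhibition.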

The mark [19] stands for this setting: measured here: cell count channel max response.
The mark [20] stands for this setting: measured here: lipid channel max response.

Chain of Ubiquitin carboxyl-terminal hydrolase 1 (Homo sapiens) (O94782 whole entry, looked up): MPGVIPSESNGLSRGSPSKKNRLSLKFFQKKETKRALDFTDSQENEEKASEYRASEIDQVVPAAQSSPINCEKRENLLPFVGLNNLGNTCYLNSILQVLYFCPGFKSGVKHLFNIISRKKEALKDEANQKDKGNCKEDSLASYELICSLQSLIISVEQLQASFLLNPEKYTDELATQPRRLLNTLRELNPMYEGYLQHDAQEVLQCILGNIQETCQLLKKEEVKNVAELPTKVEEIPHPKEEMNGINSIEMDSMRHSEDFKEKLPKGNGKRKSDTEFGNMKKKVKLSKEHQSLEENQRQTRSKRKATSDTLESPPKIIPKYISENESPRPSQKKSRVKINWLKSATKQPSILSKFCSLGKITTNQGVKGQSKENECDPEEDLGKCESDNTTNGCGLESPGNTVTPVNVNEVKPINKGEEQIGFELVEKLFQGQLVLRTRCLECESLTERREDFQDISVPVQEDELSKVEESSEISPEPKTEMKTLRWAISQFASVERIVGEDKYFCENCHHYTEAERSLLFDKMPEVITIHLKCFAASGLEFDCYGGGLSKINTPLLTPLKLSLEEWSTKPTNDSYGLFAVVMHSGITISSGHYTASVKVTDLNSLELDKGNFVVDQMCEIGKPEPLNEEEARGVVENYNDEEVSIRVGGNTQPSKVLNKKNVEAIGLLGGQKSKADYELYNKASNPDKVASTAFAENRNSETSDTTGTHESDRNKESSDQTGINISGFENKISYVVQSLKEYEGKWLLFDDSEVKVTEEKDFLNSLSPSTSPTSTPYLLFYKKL
Chain of Cytochrome P450 1A2 (Homo sapiens) (P05177 whole entry, looked up): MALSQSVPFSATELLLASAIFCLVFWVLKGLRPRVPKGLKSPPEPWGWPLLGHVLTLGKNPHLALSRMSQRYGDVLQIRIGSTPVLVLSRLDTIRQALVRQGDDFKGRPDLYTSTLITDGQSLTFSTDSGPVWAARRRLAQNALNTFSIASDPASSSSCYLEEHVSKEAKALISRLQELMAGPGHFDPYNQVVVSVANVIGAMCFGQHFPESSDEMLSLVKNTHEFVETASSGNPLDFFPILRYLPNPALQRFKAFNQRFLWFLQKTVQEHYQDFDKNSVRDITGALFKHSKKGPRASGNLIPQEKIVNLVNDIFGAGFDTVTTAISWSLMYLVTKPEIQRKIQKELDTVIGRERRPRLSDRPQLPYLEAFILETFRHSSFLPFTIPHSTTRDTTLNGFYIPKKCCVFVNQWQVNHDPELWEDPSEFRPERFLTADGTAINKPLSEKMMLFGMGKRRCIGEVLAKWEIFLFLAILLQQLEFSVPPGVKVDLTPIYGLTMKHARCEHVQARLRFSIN
Chain of 3',5'-cyclic-AMP phosphodiesterase 4B (Homo sapiens) (Q07343 whole entry, looked up): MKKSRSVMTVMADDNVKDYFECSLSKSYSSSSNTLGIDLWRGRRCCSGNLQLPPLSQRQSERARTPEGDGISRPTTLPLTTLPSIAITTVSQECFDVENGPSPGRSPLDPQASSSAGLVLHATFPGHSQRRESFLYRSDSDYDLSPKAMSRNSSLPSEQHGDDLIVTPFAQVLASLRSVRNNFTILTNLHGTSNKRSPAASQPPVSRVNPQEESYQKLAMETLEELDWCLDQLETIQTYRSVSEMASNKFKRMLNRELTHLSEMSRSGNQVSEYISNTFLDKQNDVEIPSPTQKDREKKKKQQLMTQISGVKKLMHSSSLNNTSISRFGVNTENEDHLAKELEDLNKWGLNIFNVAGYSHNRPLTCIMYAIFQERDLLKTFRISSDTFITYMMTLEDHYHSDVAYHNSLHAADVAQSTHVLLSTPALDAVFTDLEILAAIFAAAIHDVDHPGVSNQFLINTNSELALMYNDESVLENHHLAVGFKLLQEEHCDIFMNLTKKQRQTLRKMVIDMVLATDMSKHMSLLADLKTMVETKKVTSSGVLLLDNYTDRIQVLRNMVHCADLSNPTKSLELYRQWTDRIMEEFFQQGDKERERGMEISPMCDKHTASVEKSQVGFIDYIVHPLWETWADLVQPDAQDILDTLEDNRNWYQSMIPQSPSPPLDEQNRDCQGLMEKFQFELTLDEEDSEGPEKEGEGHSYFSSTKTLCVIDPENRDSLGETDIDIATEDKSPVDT
Chain of Glucocorticoid receptor (Homo sapiens) (P04150 whole entry, looked up): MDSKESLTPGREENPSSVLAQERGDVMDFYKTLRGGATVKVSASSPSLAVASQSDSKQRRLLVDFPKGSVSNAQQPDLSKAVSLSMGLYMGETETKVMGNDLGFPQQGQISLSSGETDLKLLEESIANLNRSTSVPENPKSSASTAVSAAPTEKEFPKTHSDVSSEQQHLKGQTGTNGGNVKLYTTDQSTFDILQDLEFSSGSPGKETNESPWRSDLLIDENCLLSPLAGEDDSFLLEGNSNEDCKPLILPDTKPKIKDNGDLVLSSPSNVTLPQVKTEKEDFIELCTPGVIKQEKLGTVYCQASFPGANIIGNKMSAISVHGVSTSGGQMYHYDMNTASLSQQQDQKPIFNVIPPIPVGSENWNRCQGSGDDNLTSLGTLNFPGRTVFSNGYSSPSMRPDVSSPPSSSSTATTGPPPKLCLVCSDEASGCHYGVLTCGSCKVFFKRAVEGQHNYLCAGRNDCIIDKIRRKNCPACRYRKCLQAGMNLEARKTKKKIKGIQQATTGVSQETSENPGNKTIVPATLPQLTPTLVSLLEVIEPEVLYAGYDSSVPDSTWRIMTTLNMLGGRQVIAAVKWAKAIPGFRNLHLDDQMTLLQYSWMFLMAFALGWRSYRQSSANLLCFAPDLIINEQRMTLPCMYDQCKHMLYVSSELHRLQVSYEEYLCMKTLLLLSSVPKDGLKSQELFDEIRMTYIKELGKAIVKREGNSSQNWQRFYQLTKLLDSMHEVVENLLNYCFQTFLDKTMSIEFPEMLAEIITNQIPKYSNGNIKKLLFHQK
Chain of Lysosomal acid glucosylceramidase (Homo sapiens) (P04062 whole entry, looked up): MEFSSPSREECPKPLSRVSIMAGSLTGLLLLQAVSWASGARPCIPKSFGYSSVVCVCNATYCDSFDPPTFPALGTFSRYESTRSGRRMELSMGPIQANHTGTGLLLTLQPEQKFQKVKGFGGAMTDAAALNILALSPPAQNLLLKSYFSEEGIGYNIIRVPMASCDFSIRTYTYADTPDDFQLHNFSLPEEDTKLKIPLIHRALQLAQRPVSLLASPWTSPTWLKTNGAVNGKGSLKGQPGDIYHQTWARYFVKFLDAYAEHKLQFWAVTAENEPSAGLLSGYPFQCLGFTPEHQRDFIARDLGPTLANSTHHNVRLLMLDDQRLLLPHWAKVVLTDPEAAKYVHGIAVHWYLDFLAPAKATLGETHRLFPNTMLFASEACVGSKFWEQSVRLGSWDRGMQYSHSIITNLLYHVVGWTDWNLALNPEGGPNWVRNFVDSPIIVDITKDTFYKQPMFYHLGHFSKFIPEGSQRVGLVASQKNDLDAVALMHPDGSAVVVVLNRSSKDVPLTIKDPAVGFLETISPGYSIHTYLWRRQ
Chain of Cytochrome P450 3A4 (Homo sapiens) (P08684 whole entry, looked up): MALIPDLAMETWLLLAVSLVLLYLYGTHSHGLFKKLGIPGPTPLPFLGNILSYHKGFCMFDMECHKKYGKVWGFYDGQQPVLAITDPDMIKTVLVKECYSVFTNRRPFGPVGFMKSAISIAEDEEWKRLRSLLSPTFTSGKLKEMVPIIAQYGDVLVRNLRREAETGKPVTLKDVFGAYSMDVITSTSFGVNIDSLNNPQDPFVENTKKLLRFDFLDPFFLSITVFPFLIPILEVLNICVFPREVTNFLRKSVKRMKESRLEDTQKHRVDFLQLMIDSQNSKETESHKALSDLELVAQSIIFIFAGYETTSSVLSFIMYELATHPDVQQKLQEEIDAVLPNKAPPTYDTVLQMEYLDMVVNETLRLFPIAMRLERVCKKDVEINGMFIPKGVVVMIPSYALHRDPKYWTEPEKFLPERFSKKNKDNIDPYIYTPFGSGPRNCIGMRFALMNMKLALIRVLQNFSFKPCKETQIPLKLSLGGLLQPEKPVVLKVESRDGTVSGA
Chain of Dual specificity protein kinase CLK4 (Homo sapiens) (Q9HAZ1 whole entry, looked up): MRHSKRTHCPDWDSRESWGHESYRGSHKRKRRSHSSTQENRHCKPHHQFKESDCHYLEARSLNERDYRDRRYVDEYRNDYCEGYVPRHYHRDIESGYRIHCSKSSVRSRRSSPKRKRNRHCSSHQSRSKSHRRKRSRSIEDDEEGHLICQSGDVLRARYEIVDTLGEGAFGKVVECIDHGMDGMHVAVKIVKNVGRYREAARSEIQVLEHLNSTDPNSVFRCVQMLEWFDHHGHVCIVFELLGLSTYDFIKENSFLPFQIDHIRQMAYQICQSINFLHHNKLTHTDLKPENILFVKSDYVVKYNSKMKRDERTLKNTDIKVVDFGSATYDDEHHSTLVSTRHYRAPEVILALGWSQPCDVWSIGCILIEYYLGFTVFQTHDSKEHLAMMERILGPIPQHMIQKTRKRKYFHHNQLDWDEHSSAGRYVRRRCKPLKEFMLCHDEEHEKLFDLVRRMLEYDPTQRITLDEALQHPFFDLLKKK
Chain of Cytochrome P450 2C19 (Homo sapiens) (P33261 whole entry, looked up): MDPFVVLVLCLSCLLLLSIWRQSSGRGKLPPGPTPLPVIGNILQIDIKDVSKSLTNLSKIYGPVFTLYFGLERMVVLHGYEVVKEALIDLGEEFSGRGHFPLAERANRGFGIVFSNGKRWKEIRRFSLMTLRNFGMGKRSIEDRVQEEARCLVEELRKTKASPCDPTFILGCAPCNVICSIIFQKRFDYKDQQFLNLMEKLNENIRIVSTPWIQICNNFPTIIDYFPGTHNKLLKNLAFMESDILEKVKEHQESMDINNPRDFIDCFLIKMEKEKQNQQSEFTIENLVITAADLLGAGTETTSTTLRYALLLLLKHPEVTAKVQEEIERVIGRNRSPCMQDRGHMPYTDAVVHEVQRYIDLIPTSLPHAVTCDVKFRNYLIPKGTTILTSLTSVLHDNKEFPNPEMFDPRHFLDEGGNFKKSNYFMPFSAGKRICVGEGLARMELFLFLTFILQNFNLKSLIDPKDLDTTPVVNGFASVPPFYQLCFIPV

Turning to `COc1ccccc1-c1nccc(NCc2ccccc2)n1`, the Potency in [1] is > 11.4 µM (inactive); in test [3], 2.51 µM (active); in test [6] it was > 46 µM (inactive); in test [7], > 46 µM (inactive); in [10] it was 7.94 µM (active); in [15], 22.4 µM (active). For the same molecule, the activity change, negative = inhibition in [2] was -2.63% (inactive); in test [4] it was 1.11% (inactive); in test [11] it was 1.38% (inactive). Also, the activity, negative = inhibition in test [5] was 1.51% (inactive). In addition, the Potency entry in test [8], in [9], in test [12], in test [13] and in test [14] was “inactive” throughout. For the same molecule, the max response in [11] (setting [19]) was 3.72%; in [11] (setting [20]), 0.722%.
For the molecule `COCCn1c(=O)c(-c2ccc(OC)cc2)nc2cnc(N3CCN(C)CC3)nc21`, the Potency is > 11.4 µM (inactive) in test [1], > 9.22 µM (inactive) in [6], > 46 µM (inactive) in test [7] and 3.16 µM (active) in test [17]. Further, the results for the activity change, negative = inhibition in test [2] and in test [11] were 29.4% (inactive) and 6% (inactive), respectively. In addition, the Potency result in test [8], in test [16], in test [12], in test [13], in [14] and in test [15] was “inactive” throughout. Besides, the max response worked out at 16% in [11] (setting [19]) and 21% in [11] (setting [20]).
Consider `COCCn1c(=O)c(-c2ccccc2)nc2cnc(Nc3cccc(OC)c3)nc21`, for which the Potency is > 11.4 µM (inactive) in test [1], 3.98 µM (active) in test [3], > 9.22 µM (inactive) in test [6] and > 46 µM (inactive) in test [7]. The activity change, negative = inhibition was -5.93% (inactive) in [4] and 1.38% (inactive) in test [11]. For the same molecule, the activity, negative = inhibition in [5] is -18.3% (inactive). Also, the Potency result in test [8], in [12], in [13], in test [14] and in test [15] was “inactive” throughout. Further, the max response in [11] (setting [19]) was -0.938%; in test [11] (setting [20]), 0.127%.
For the molecule `COCCn1c(=O)c(CCc2ccccc2)nc2cnc(Oc3ccc(OC)cc3)nc21`, the Potency in test [1] was > 11.4 µM (inactive); in test [3], 15.8 µM (active); in test [6], > 9.22 µM (inactive); in test [7], > 46 µM (inactive); in test [18], 3.16 µM (active). For the same molecule, the activity change, negative = inhibition in test [2] was -14.8% (inactive); in test [4], 2.36% (inactive); in test [11], -2.61% (inactive). The activity, negative = inhibition in test [5] was -17% (inactive). Moreover, the Potency result in test [8], in [16], in test [9], in test [12], in [13] and in [14] was “inactive” each time. The Potency result in [15] is “inactive”. The values for the max response in test [11] (setting [19]) and in test [11] (setting [20]) were 5.1% and 2.19%, respectively.
`CN1CCN(c2ncc3nc(CCc4ccccc4)c(=O)n(C)c3n2)CC1`: the Potency was > 11.4 µM (inactive) in test [1], 12.6 µM (active) in test [3], > 9.22 µM (inactive) in test [6] and > 46 µM (inactive) in [7]. The results for the activity change, negative = inhibition in test [2], in test [4] and in test [11] were 14.9% (inactive), 1.74% (inactive) and 3.14% (inactive), respectively. Further, the activity, negative = inhibition in [5] is -2.48% (inactive). The Potency result in [8], in [16], in test [18], in test [13], in test [14] and in [15] was “inactive” in each case. The results for the max response in test [11] (setting [19]) and in test [11] (setting [20]) were 18.8% and 18.3%, respectively.
As for `CN1CCN(c2ncc3nc(-c4cccc(C#N)c4)c(=O)n(C)c3n2)CC1`, the Potency in test [1] is > 11.4 µM (inactive); in [6], > 9.22 µM (inactive); in test [7] it was > 46 µM (inactive). The activity change, negative = inhibition was 0.861% (inactive) in test [2], 13.1% (inactive) in test [4] and 1.68% (inactive) in test [11]. The activity, negative = inhibition in [5] is -0.0628% (inactive). The Potency entry in test [8], in [16], in test [12], in [14] and in [15] was “inactive” throughout. Also, the max response is 0.187% in test [11] (setting [19]) and 0.284% in test [11] (setting [20]).
